Source: PubChem
A selection: hits, their analogues and other compounds. The true share with any hit is near 5%.
Vaccinia Venus = vaccinia inhibition (Venus reporter); hit rate 0.46% among 330,000; Vaccinia virus Venus reporter expression, fluorescence; Potency, µM (highest dose often 36.5 µM), for the others: top-dose activity change, negative = inhibition, hits mostly inhibitors; AID 720580; calls by dose curve; tested in A549 cells; note: potency is the fitted concentration of half-maximal effect; nearly all actives have a fitted effect of over 30% in size
HCMV inh = blocks human cytomegalovirus replication | activity change, negative = inhibition, % at 57.5 µM | hit rate 4.5% among 410,000 | HFF cells, HCMV-luciferase reporter, 72 h; stronger effect = lower value | AID 1259415; in the data active = activity change below about -60%; inconclusive = no clear call, values can overlap the other calls; inactive = above about -39%
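Steps: HFFs plated, 16 h 37C; compounds added; HCMV-luciferase added to MOI 1 PFU/cell; 72 h 37C; OneGlo reagent, 5 min room temperature; luminescence read, normalized to controls.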
Vaccinia mCherry = inhibitors of vaccinia virus infection (mCherry reporter signal) | Potency, µM (titrated, usually from 36.5 µM), inactives show at the highest dose activity change, negative = inhibition, hits mostly inhibitors | Vaccinia virus mCherry reporter infection, fluorescence | hit rate 0.63% among 310,000 | AID 720579; calls by dose curve; tested in A549 cells; note: potency is the fitted concentration of half-maximal effect; nearly all actives have a fitted effect of over 35% in size
LmPK inhibitor = LmPK (Leishmania mexicana) enzyme inhibition | Q27686 | purified LmPK, Kinase-Glo ATP luminescence, 1 h | Potency, µM (series often up to 57.5 µM), inactives show at the top dose activity change, negative = inhibition, hits mostly inhibitors | hit rate 0.37% among 290,000; note: potency is the fitted concentration of half-maximal effect
Target sequence (Q27686 whole entry, looked up): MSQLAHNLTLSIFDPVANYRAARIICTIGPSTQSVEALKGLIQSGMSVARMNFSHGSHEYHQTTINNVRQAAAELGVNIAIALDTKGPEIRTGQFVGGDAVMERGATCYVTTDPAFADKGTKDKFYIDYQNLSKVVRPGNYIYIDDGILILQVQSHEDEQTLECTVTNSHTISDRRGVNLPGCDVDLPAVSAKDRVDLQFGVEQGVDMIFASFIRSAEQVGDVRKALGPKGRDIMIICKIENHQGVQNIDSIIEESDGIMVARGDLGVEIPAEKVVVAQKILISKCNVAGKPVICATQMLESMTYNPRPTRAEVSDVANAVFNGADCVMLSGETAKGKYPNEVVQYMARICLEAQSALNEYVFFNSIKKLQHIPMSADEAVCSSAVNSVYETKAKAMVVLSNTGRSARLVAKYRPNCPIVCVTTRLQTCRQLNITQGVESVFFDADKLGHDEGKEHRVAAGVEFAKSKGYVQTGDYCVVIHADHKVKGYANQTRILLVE
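Purified LmPK (0.1 nM) converted ADP (0.1 mM) to ATP with PEP (0.5 mM) in imidazole buffer pH 7.2 with KCl and MgCl2, 1 h at room temperature. ATP was read by Kinase-Glo luminescence; data normalized to uninhibited and no-enzyme controls.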
TbPYK inhibitor = blocks Trypanosoma brucei pyruvate kinase | Q57TT1 | TbPYK enzyme, Kinase-Glo Plus ATP luminescence, 45 min | Potency, µM (highest dose often 76.8 µM), for inactives: top-dose activity, negative = inhibition, actives largely listed as inhibitors | hit rate 0.12% among 410,000; note: potency is the fitted concentration of half-maximal effect; nearly all actives have a fitted effect of over 50% in size
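Glycolytic pyruvate kinase of T. brucei was incubated with substrate, test compound and 130 uM ADP for 45 minutes at room temperature. Luminescent Kinase-Glo Plus signal was measured after 10 minutes.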
Numbers without * were called inactive; i = inactive; ? = inconclusive; nt = no result shown; ! = not confirmed by another sample. Unless noted, calls come from the whole dose curve; as a rule, active = well fitted curve in the direction sought with a large enough effect; inconclusive = small, poorly fitted or top-dose-only effect, or another doubt; inactive = no such curve, though single readings can be large; an effect the other way counts as inactive or inconclusive. % is set by controls: 0 for no effect and ±100 for the full control effect.

SMILES	Vaccinia Venus	HCMV inh	Vaccinia mCherry	LmPK inhibitor	TbPYK inhibitor
COc1ccc(S(=O)(=O)N2CCC(C(=O)N[C@@H](C)C(=O)NCc3ccncc3)CC2)cc1	nt	-3	nt	0%	2%
CC1(C)Cc2nc(Cl)c(C#N)cc2CO1	-3%	-100*	i	2%	1%
O=C(Nc1nc(-c2ccc(Oc3ccccc3)cc2)cs1)C1=COCCO1	-22%	-64*	-14%	3%	-12%
NS(=O)(=O)c1ccc(N2CCN(CCOc3ccc(Cl)cc3)CC2)nc1	-10%	-84*	?	9%	-6%
CCOC(=O)N1CCN(C(=O)C2c3cc(OC)c(OC)cc3C(=O)N3CCc4ccccc4C23)CC1 (stereo unspecified)	-8%	-4	i	-2%	0%
O=C(/C=C1\NC2(CCCC2)Cc2ccccc21)C(=O)N/N=C/c1ccccc1O	?	-71*	13µM*	-5%	-6%
CCN(CC)C(=O)c1ccc(NC(=O)CCn2nc(-c3ccc(C)cc3)c3ccccc3c2=O)cc1	-25%	-65*	i	nt	-1%
Cc1ccc(C)c(N2CCN(C(=O)CCc3nc(-c4ccc(Cl)cc4)no3)CC2)c1	-11%	13	i	nt	-2%
COc1cc(C(=O)Nc2cccc(C)n2)ccc1OCC(=O)N1CCOCC1	nt	0	nt	nt	-3%
COc1ccc(Cn2c(CCC(=O)Nc3ccc(Br)c(C)c3)nc3cccnc32)cc1	-19%	4	1%	nt	-2%
Cc1ccc(NC(=O)c2ccc([N+](=O)[O-])o2)cc1S(=O)(=O)N1CCOCC1	?	-95*	?	-1%	-6%
O=C(CCN1C(=O)/C(=C/c2ccccc2Cl)SC1=S)N1CCCC1	-4%	-21	i	5%	8%
CCOc1ccc(CCn2c3c(c(=O)[nH]c2=O)C(NC(=O)c2cccc(F)c2)(C(F)(F)F)C(=O)N3)cc1OCC (stereo unspecified)	-9%	2	-5%	nt	5%
O=C(NCc1ccco1)c1ccc2c(c1)N(Cc1ccccc1)C(=O)c1ccccc1S2	-8%	-35	-11%	nt	3%
CCOc1ccc(CCN2C(=S)N([C@@H](CC(C)C)CN3CCCC3CN3C(=S)NC[C@@H]3Cc3ccc(O)cc3)C[C@@H]2Cc2ccccc2)cc1 (stereo partly specified)	?	-39	-30%	nt	-5%
CC(C)Oc1nc(-c2ccccc2O)nc2ccccc12	nt	-17	nt	-3%	3%
CCOC(=O)c1ccc(N2C(=O)CC(NC3CCN(C(=O)c4cccc(Cl)c4)CC3)C2=O)cc1 (stereo unspecified)	4%	nt	-5%	-3%	-9%
C[C@H](CO)N1C[C@H](C)[C@@H](CN(C)C(=O)NC2CCCCC2)Oc2ccc(NC(=O)NC3CCCCC3)cc2C1=O	-1%	3	i	nt	-3%
Cc1nnc(N2CCN(C(=O)Nc3cc(F)ccc3F)CC2)c2nn(-c3ccc(Cl)cc3)c(C)c12	?	-30	11µM*	nt	2%
CCOC(CCn1c(SCc2ccc([N+](=O)[O-])cc2)nc2ccccc2c1=O)OCC	-14%	-18	?	2%	-3%
CC(=O)N(CN1C(=O)CCC1=O)c1ccc(Cl)c(Cl)c1	nt	-66*	nt	4%	-1%
CCOc1cc(Br)cc(/C=C2\SC(=Nc3ccccc3)NC2=O)c1O	nt	-84*	nt	1%	6%
COc1ccccc1C(CNC(=O)CNC(=O)c1ccccc1Cl)N1CCCC1 (stereo unspecified)	nt	-101*	nt	nt	0%
Cc1ccc(Cl)cc1NC1=C/C(=N\S(=O)(=O)c2cccs2)c2ccccc2C1=O	?	-99*	25µM*	?	-9%
Cc1nc(N)ncc1Sc1ccccc1	-3%	-1	i	3%	2%
SMILES	Vaccinia Venus	HCMV inh	Vaccinia mCherry	LmPK inhibitor	TbPYK inhibitor
Cc1ccc(C(=O)NC(C#N)=C(Cl)Cl)cc1	-27%	-99*	?	-1%	0%
O=C1CCCC2=C1C(c1ccccc1)C1C(=O)c3ccccc3C1=N2 (stereo unspecified)	?	20	?	0%	?
COc1cccc(N2CCN(C(=O)CCCCCNc3nc(=S)[nH]c4ccccc34)CC2)c1	-19%	-62*	-9%	5%	-6%
O=C(Cc1ccc([N+](=O)[O-])cc1)N1N=C(C2CC2)CC1(O)C(F)(F)F (stereo unspecified)	-7%	-29	-6%	3%	5%
N=c1c2c(n(Cc3ccccc3)c3c1CCC3)CCC2	?	-97*	nt	-7%	-8%
O=Nc1c(O)c2ccccc2c2ccccc12	10µM*	-98*	?	nt	0%
Cc1cc(C)n(-c2nc(NCCC(C)C)c3c4c(sc3n2)COC(C)(C)C4)n1	1%	-96*	-10%	-7%	-5%
Cc1ccc(NC(=S)NCCc2c[nH]c3ccccc23)cc1	?	1	?	1%	5%
CC1(Cc2cccc(F)c2)C(=O)Nc2ccc(OC(F)(F)F)cc21 (stereo unspecified)	-18%	?	3%	nt	10%
FC(F)(F)c1cc(-c2ccco2)nc(-n2cnc3ccccc32)n1	nt	-10	nt	2%	4%
O=C(CSc1nnc(-c2ccc(S(=O)(=O)N3CCCC3)cc2)o1)NCC1CCCO1 (stereo unspecified)	4.5µM*	-6	4µM*	-2%	4%
CN(C)/C(=N\S(=O)(=O)c1ccccc1)c1ccc([N+](=O)[O-])cc1	-10%	14	-6%	-4%	3%
CCc1ccc(C(=O)NNC(=O)CN2C(=O)NC(CC)(c3ccccc3)C2=O)cc1 (stereo unspecified)	3%	6	-14%	nt	-6%
Cc1cc(/C=C2\SC(=Nc3ccc(F)cc3)NC2=O)c(C)n1-c1ccc(S(N)(=O)=O)cc1	?	-84*	nt	0%	-2%
CCN(CC)C(=O)[C@H]1C[C@H](CC(=O)NCCCN(C)C)C(=O)N2CCc3c([nH]c4cc(-c5ccco5)ccc34)[C@]12C	-15%	-14	?	nt	3%
Cc1ccc(-n2ncc3c(N4CCCCC4)ncnc32)cc1Cl	-3%	-89*	-5%	nt	-3%
COc1ccc(-c2cc(C(=O)NCc3ccc(F)cc3)[nH]n2)c(C)c1	-11%	1	i	nt	3%
CC(=O)Nc1ccc(NC(=O)c2csc([C@H]3C[C@H](O)[C@@H](CO)O3)n2)cc1	2%	-1	-10%	nt	5%
COc1cc(-c2cnc3ccccc3c2)cc2c1OCCN(S(=O)(=O)C[C@]13CC[C@H](CC1=O)C3(C)C)C2	4%	nt	-11%	nt	nt
CN1CC2=Cc3ccccc3OC23Oc2ccccc2C=C3C1	-28%	-80*	nt	1%	-6%
CC(C)(O)C#Cc1ccc(C(=O)N2CCN(c3ccc([N+](=O)[O-])cc3)CC2)cc1	-27%	-85*	-25%	4%	-2%
Cc1c(C)c2ccc(OCc3ccc(C(=O)O)o3)c(C)c2oc1=O	nt	-101*	nt	14%	3%
CC(=O)Nc1sc2c(c1C(c1ccc(Cl)cc1)N1CCOCC1)CCCC2 (stereo unspecified)	0%	-94*	-4%	5%	9%
COc1ccc(-c2nc(CN3CCN(c4ncnc5ccccc45)CC3)c(C)o2)c(OC)c1	nt	-82*	nt	5%	1%
C/C(=N\NC(=O)CCc1ccccc1)C1C(=O)c2ccccc2C1=O	?	-87*	?	-1%	4%
CCn1c(SCC(=O)Nc2nc(-c3ccc(C)cc3)cs2)nnc1-c1ccccc1O	?	-70*	nt	3%	-1%
O=C(Nc1ccc(Cl)cc1)Nc1ccccc1C(=O)O	-9%	11	i	?	-10%
Cn1c(=O)c2cc(NC(=O)Nc3cccnc3)ccc2n1Cc1cccc(C(F)(F)F)c1	-17%	0	?	nt	-7%
